Test results: PubChem BioAssay AID686978 (National Center for Advancing Translational Sciences (NCATS), 2013)
Among all 420,000 compounds or so, about 64,000 (15%) were called active. Not shown: some 27% with an inconclusive outcome. The call rests on the fitted dose curve; in most records, active means well fitted inhibition curve with a large enough effect; inconclusive means small, poorly fitted or top-dose-only effect; inactive means flat fitted curve, though single readings scatter. A selection follows. A call without a number means that no potency is given here.

Assay: qHTS for Inhibitors of human tyrosyl-DNA phosphodiesterase 1 (TDP1): qHTS in cells in absence of CPT; further: nearly all actives have a fitted effect of over 55% in size
Conditions: DT40 Tdp1-/- hTDP1 cells, no CPT, ATP luminescence, 48 h; activity change, negative = growth inhibition: at 46.2 µM (top of the series)
In short: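 Cells were dispensed at 400 per well, compounds added by pin tool, plates incubated ≥48 hr at 37 °C, then CellTiter-Glo added for 30 min at room temperature before luminescence reading. Line: DT40 Tdp1-/- complemented with hTDP1; camptothecin omitted.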
Potency means the concentration at half of the fitted maximal effect.

Structure (SMILES)	Potency
CCOc1ccc(CCNC(=O)c2ccc3c(c2)sc2nc(-c4ccc(F)cc4)cn23)cc1OCC	5.8 µM (active)
Cc1ccnc(NS(=O)(=O)c2ccc(NC(=O)c3oc4ccccc4c3C)cc2)n1	inactive
CCCN(CCC)CCNC(=O)c1ccc2c(c1)NC(=O)C(CS(=O)(=O)Cc1cccc(Br)c1)N2 (stereo not given)	inactive
CCCCn1c(=O)c2oc3ccccc3c2n(CC(=O)Nc2ccccc2OC)c1=O	inactive
COCCCNC(=O)CNC(=S)N(Cc1cc(OC)c(OC)c(OC)c1)C1CCCC1	inactive
Cc1nn(C)cc1S(=O)(=O)N1CCN(c2ccc(F)cc2)CC1	inactive
O=C1NC2(CCCCCC2)C(=O)N1CCS(=O)(=O)Oc1ccccc1	inactive
COc1ccc(CNC(=O)COC(=O)CCS(=O)(=O)c2ccc(C)cc2)cc1OC	inactive
COc1ccc(N(Cc2cc3cc(OC)ccc3[nH]c2=O)S(C)(=O)=O)cc1	inactive
CCOc1cccc(SCc2noc(C(=O)NC(C)C)c2C(=O)O)c1	inactive
CCOC(=O)c1ccc(N2C(=O)c3n[nH]c(C)c3C2c2ccc(O)c(OC)c2)cc1 (stereo not given)	18.4 µM (active)
Cc1cccc(NC(=O)CSc2nc3c(oc4ccccc43)c(=O)n2-c2ccc(F)cc2)c1	inactive
COc1ccccc1N(CC(=O)N1CCCCC1)S(=O)(=O)c1ccccc1	inactive
COc1ccc(C(=O)CN2C(=O)NC(C)(c3ccc(C)cc3)C2=O)cc1OC (stereo not given)	inactive
NC(=O)c1c(NC(=O)c2ccccc2)sc2c1CCCC2	inactive
C=CCc1cccc2cc(C(=O)N3CCN(C(=O)OCC)CC3)c(=O)oc12	inactive
Cc1ccc(S(=O)(=O)NCCSc2ccccc2)cc1[N+](=O)[O-]	inactive
COc1ccccc1C(=O)N1C(CC(=O)Nc2ccccc2C)C(=O)NC2CCCCC21 (stereo not given)	inactive
NC(=O)c1ccccc1N(Cc1ccccc1)S(=O)(=O)c1ccccc1	inactive
O=C(O)c1cccc(N2C(=O)Nc3ccccc3N2O)c1	inactive
CC(C)C[C@H](NC(=O)[C@@H]1O[C@H]1C(=O)O)C(=O)NCCCCN=C(N)N	inactive
CCOC(=O)C(C(=O)OCC)C(C#N)c1ccccc1 (stereo not given)	inactive

Structure (SMILES)	Potency
CC(C)(C)c1ccc(C(=O)N2CCC(c3nc(-c4ccc(S(=O)(=O)N5CCCC5)cc4)no3)CC2)cc1	20.6 µM (active)
CCCOc1ccc(-c2nc(N)n[nH]2)cc1	inactive
Cc1sc2ncnc(N3CCC(C(=O)Nc4ccc(F)cc4Cl)CC3)c2c1C	23.1 µM (active)
O=C(CCC(=O)N1CCCC1)Nc1ccc([N+](=O)[O-])cc1	inactive
Oc1ccc(/C=N/Nc2nc(-c3ccccc3F)nc3ccccc23)c(O)c1	7.31 µM (active)
COC(=O)c1ccc(COC(=O)c2cnc(Cl)c(Cl)c2)cc1	inactive
Cc1cc2oc3ccc(NCCC4CCCN4C)cc3c(=O)c2cc1C (stereo not given)	16.4 µM (active)
Cc1cccc(OCC(O)Cn2c(N3CCCCC3)nc3c2c(=O)[nH]c(=O)n3C)c1 (stereo not given)	23.1 µM (active)
COc1cccc(C(=O)N(Cc2cccc(Cl)c2)Cc2ccco2)c1	14.6 µM (active)
Cc1cn(C)c(=O)n(C)c1=O	inactive
COc1ccccc1-c1ccnc(-n2ncc(C(=O)NCCc3ccncc3)c2C)n1	inactive
C=CCSc1nnc(Cn2c(=O)sc3ccccc32)n1C	inactive
CCN(CC)c1ccc(S(=O)(=O)N2CCOCC2)cc1NC(=O)CSc1cccc[n+]1[O-]	inactive
CCC(=O)NCc1cc(-c2nn(C)c(=O)c3ccccc23)ccc1OC	inactive
Cc1ccc(SCC(=O)NNC(=O)c2ccc(S(C)(=O)=O)cc2)cc1	inactive
O=C(O)c1cccnc1Sc1ncnc2sc3c(c12)CCC3	inactive
COc1cccc(Nc2ncccc2C(=O)O)c1	inactive
COC(=O)c1[nH]c2cccc(C)c2c1NC(=O)CN1CCCc2ccccc21	20.6 µM (active)
CSc1ncccc1C(=O)NC1CCCCCC1	inactive
CCn1cc(C(=O)NCCO)c(=O)c2cc(F)c(N3CCN(C)CC3)cc21	inactive
O=C(Nc1ccc2c(c1)OCCO2)c1ccoc1	inactive
CC(=O)Nc1ccc(NC(=O)CC2CCCC2)cc1	inactive

Structure (SMILES)	Potency
O=C(c1ccccc1)N1CCN(c2ccc([N+](=O)[O-])c(NCc3ccco3)c2)CC1	16.4 µM (active)
CSc1ccc(CCNC(=O)C2CCN(c3nnc(-n4cccc4)s3)CC2)cc1	inactive
O=C(COC(=O)CNC(=O)c1ccco1)Nc1ccc(F)cc1	inactive
O=C(CSc1ncccn1)NCCc1ccccc1	inactive
CCCc1nn2c(=O)cc(COC(=O)c3ccc(NC(=O)C(C)Oc4ccccc4)cc3)nc2s1 (stereo not given)	inactive
Cc1ccc(NC(=S)NCc2ccccc2Cl)c(C)c1	20.6 µM (active)
CCN1C(=O)[C@@H]2[C@@H](c3ccc(-c4cccc(Cl)c4)cc3)N3CCC[C@@]3(C(=O)OC)[C@@H]2C1=O	16.4 µM (active)
COc1ccc(Cc2nnc(NS(=O)(=O)Cc3ccccc3)s2)cc1	inactive
C=CCOc1ccc(C2/C(=C(\O)c3c(C)[nH]c(C(=O)OC)c3C)C(=O)C(=O)N2CCN(C)C)cc1 (stereo not given)	inactive
Cc1cccc(N2C(=O)N3[C@H](c4ccc(F)cc4)[C@@H]4C(=O)N(C5CCCCC5)C(=O)[C@@H]4[C@]3(Cc3ccccc3)C2=O)c1	inactive
Cn1c(N)c(C(=O)COC(=O)c2ccccc2NCc2ccco2)c(=O)n(C)c1=O	inactive
O=C(NCc1cccc(CNC(=O)Nc2cccc(O)c2)c1)Nc1cccc(O)c1	inactive
Cc1noc(COc2ccccc2OCC(O)CNC(C)(C)C)n1 (stereo not given)	inactive
O=C(CSc1nccc(=O)[nH]1)Nc1ccc(N2CCOCC2)c(Cl)c1	inactive
COc1cc(C(=O)N2CCOCC2)cc(OC)c1OC	inactive
C/C=C/C=C/C(=O)OCC(=O)Nc1ccc(Cl)cc1	inactive
O=C(NCCc1nnc2ccc(SCC(=O)N3CCOCC3)nn12)c1ccccc1	inactive
COc1cc(C(=O)NCC2(c3ccccc3)CCCC2)ccc1OC(C)C	10.3 µM (active)
CCOc1nc(-c2ccc(OC)cc2)ccc1-c1noc(-c2cc(OC)c(OC)c(OC)c2)n1	3.66 µM (active)
CC(=O)Nc1ccc(S(=O)(=O)Nc2ccc(N3CCOCC3)c(F)c2)cc1	inactive
NS(=O)(=O)c1ccc(N2C(=O)C3C4CC(C(Br)C4Br)C3C2=O)cc1 (stereo not given)	inactive
